Source: the supplement of paper PMC9694430

Legend:
Test in all cases: thermal shift delta Tm vs DMSO control; higher = stronger stabilization (binding)
Settings in all cases: 12.5 µM; protein concentration 2 µM
LOC_OS02G45750-cb003 = tested on: LOC_OS02G45750-cb003
In short: (§1)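 Thermal shift values come from differential scanning fluorimetry on purified rice kinase domains made in E. coli, with melting temperatures obtained from Boltzmann fits. Samples of 19.5 μl held 2 μM kinase, 100 mM potassium phosphate pH 7.5, 150 mM NaCl, 10% glycerol, 5 × SYPRO Orange and compound in DMSO, and were heated from 25°C to 95°C at 0.05°C/s. Each shift is a triplicate mean relative to the DMSO-only protein sample.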

LOC_OS02G54510-cb004 = tested on: LOC_OS02G54510-cb004
In short: as §1

LOC_OS03G04050-cb001 = tested on: LOC_OS03G04050-cb001
In short: as §1

LOC_OS03G12390-cb001 = tested on: LOC_OS03G12390-cb001
In short: as §1

LOC_OS03G27990-cb004 = tested on: LOC_OS03G27990-cb004
In short: as §1

LOC_OS03G50450-cb001 = tested on: LOC_OS03G50450-cb001
In short: as §1

LOC_OS03G50810-cb003 = tested on: LOC_OS03G50810-cb003
In short: as §1

LOC_OS04G35114-cb001 = tested on: LOC_OS04G35114-cb001
In short: as §1

LOC_OS04G38480-cb003 = tested on: T1, LOC_OS04G38480-cb003
T1 sequence (whole entry): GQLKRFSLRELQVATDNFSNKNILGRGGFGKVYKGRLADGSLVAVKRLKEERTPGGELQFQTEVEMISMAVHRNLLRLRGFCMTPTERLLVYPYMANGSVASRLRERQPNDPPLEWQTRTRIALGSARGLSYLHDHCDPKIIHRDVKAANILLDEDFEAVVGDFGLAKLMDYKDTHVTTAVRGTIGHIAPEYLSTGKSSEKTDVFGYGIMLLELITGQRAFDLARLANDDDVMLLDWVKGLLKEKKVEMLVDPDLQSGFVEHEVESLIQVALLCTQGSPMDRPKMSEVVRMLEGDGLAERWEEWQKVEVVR
In short: as §1

LOC_OS04G41100-cb001 = tested on: T2, LOC_OS04G41100-cb001
T2 sequence (whole entry): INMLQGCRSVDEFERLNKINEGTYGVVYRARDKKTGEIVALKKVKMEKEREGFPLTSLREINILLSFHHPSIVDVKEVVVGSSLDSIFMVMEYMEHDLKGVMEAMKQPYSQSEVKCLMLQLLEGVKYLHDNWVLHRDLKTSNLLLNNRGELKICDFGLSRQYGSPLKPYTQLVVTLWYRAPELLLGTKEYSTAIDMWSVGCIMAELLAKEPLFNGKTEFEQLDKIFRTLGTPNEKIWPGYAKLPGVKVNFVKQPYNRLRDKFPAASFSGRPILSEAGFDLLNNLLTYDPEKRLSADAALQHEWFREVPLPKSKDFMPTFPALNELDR
In short: as §1

LOC_OS04G57630-cb004 = tested on: LOC_OS04G57630-cb004
In short: as §1

LOC_OS05G07850-cb002 = tested on: LOC_OS05G07850-cb002
In short: as §1

LOC_OS05G16824-cb004 = tested on: LOC_OS05G16824-cb004
In short: as §1

LOC_OS05G28520-cb001 = tested on: LOC_OS05G28520-cb001
In short: as §1

LOC_OS05G30820-cb001 = tested on: LOC_OS05G30820-cb001
In short: as §1

LOC_OS05G43570-cb004 = tested on: LOC_OS05G43570-cb004
In short: as §1

LOC_OS06G16330-cb003 = tested on: LOC_OS06G16330-cb003
Sequence of LOC_OS06G16330-cb003 (as listed by the source): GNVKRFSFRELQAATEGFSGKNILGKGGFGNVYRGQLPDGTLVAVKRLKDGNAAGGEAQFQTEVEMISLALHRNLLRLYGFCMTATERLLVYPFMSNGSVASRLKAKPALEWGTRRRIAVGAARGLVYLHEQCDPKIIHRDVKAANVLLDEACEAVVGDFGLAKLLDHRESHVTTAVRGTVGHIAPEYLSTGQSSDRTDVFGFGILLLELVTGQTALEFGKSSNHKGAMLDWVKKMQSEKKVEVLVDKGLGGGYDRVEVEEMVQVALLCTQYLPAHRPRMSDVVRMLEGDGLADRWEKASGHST
In short: as §1

LOC_OS06G22820-cb001 = tested on: T3, LOC_OS06G22820-cb001
T3 sequence (whole entry): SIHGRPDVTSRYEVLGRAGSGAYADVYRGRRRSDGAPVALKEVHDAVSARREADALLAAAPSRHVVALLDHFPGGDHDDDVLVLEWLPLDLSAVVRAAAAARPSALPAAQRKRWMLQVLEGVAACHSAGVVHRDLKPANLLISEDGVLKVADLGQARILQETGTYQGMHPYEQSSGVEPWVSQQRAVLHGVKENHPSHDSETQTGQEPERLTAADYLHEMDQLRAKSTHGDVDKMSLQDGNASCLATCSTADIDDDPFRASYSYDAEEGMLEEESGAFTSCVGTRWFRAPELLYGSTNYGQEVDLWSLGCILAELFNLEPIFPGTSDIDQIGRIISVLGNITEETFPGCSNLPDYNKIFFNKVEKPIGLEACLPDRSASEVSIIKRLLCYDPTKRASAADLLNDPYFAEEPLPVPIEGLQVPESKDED
In short: as §1

LOC_OS07G06570-cb004 = tested on: LOC_OS07G06570-cb004
In short: as §1

LOC_OS07G07230-cb001 = tested on: LOC_OS07G07230-cb001
In short: as §1
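Also: purified Escherichia coli-expressed rice kinase domain construct.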

| Compound | thermal shift delta Tm (LOC_OS02G45750-cb003) [°C] | thermal shift delta Tm (LOC_OS02G54510-cb004) [°C] | thermal shift delta Tm (LOC_OS03G04050-cb001) [°C] | thermal shift delta Tm (LOC_OS03G12390-cb001) [°C] | thermal shift delta Tm (LOC_OS03G27990-cb004) [°C] | thermal shift delta Tm (LOC_OS03G50450-cb001) [°C] | thermal shift delta Tm (LOC_OS03G50810-cb003) [°C] | thermal shift delta Tm (LOC_OS04G35114-cb001) [°C] | thermal shift delta Tm (LOC_OS04G38480-cb003) [°C] | thermal shift delta Tm (LOC_OS04G41100-cb001) [°C] | thermal shift delta Tm (LOC_OS04G57630-cb004) [°C] | thermal shift delta Tm (LOC_OS05G07850-cb002) [°C] | thermal shift delta Tm (LOC_OS05G16824-cb004) [°C] | thermal shift delta Tm (LOC_OS05G28520-cb001) [°C] | thermal shift delta Tm (LOC_OS05G30820-cb001) [°C] | thermal shift delta Tm (LOC_OS05G43570-cb004) [°C] | thermal shift delta Tm (LOC_OS06G16330-cb003) [°C] | thermal shift delta Tm (LOC_OS06G22820-cb001) [°C] | thermal shift delta Tm (LOC_OS07G06570-cb004) [°C] | thermal shift delta Tm (LOC_OS07G07230-cb001) [°C] |
| --- | --- | --- | --- | --- | --- | --- | --- | --- | --- | --- | --- | --- | --- | --- | --- | --- | --- | --- | --- | --- |
| COc1ccc2c(Oc3ccc(NC(=O)c4c(C)n(CC(C)(C)O)n(-c5ccccc5)c4=O)nc3)ccnc2c1 | 1.4 | 0.7 | 0.2 | 0.21 | 0.18 | 0.38 | 0.39 | 0.36 | 1.95 | 0.3 | 1.04 | 9.73 | -1.1 | 0.15 | 0.52 | 1.07 | 5.11 | 0.68 | 0.62 | -0.14 |
| CC(C)N(CCC(=O)c1ccc2ccccc2c1)Cc1ccccc1 | -0.52 | -0.55 | 0.06 | -6.73 | -1 | 0.58 | -1.55 | -1.2 | 0.27 | 2.52 | 0.41 | 4.18 | -2.65 | -0.95 | -1.16 | -0.34 | -1.31 | -1.34 | 0.13 | 0.23 |
| Cn1c(=O)c(Oc2ccc(F)cc2F)cc2cnc(NC(CCO)CCO)nc21 | 0.76 | 0.53 | 0.43 | -0.19 | 0.49 | 0.26 | 0.46 | 0.71 | 0.93 | 0.09 | -0.25 | 0.33 | -2.67 | 0.51 | 0.63 | 0.19 | -0.27 | 0.72 | 1.46 | 0.54 |
| O=c1cc(N2CCOCC2)oc2c(-c3ccc4c(c3)OCCO4)csc12 | 0.67 | -0.08 | 0.24 | 0.53 | 0.46 | 0.44 | 0.8 | 1.85 | 1.22 | 0.17 | 0.03 | 6 | 1.81 | -0.12 | 0.24 | 0.13 | 0.18 | 0.4 | 1.45 | 0.63 |
| O=C(c1ccc(F)c(F)c1Nc1ccc(I)cc1F)N1CC(O)([C@@H]2CCCCN2)C1 [Cobimetinib (GDC-0973, RG7420)] | 1.13 | 0.05 | 0.77 | -0.17 | 0.68 | 0.95 | 0.43 | 0.76 | 0.54 | 0.19 | 0.22 | 0.2 | -1.19 | 0.07 | 0.47 | 0.39 | -0.17 | 0.43 | 1.59 | 0.43 |
| NC(=O)Nc1cc(-c2cccc(F)c2)sc1C(=O)N[C@H]1CCCNC1 | 1.81 | 1.91 | 0.72 | 2.87 | 3.23 | 3.98 | 4.12 | 2.52 | 2.65 | 0.96 | 3.39 | 11.9 | 10.8 | 0.35 | 1.33 | 1.05 | 9.93 | 0.87 | 1.07 | -0.31 |
| C[C@H](Nc1ncnc2nc[nH]c12)c1cc2cccc(Cl)c2c(=O)n1-c1ccccc1 [Duvelisib (IPI-145, INK1197)] | -1.36 | 2.02 | -0.19 | -0.34 | -0.31 | 0.38 | 0.72 | -1.37 | 0.01 | 0.58 | -0.24 | 0.17 | 0.84 | 0.82 | 0.45 | 0.49 | 0.28 | 0.69 | 0.07 | 12.2 |
| CNC(=O)c1cc(Oc2ccc(NC(=O)Nc3cc(C(C)(C)C)nn3-c3ccc4ncccc4c3)c(F)c2)ccn1 [Rebastinib (DCC-2036)] | 12.3 | 6.64 | 0.59 | 5.55 | 0.52 | 0.33 | 5.06 | 0.84 | 2.8 | 5.27 | 10.4 | 14.3 | 0.76 | 0.81 | 1.05 | 0.62 | 10 | 0.59 | 0.44 | -0.15 |
| Fc1ccc2[nH]ccc2c1-c1nc(N2CCOCC2)c2sc(CN3CCN(CC4CC4)CC3)cc2n1 | 0 | -0.03 | 0.21 | 0.01 | 0 | -0.17 | 1.38 | 0.63 | 0.91 | 0.18 | -0.15 | 2.07 | -1.52 | 0.19 | 0.44 | 0.12 | -0.11 | 0.53 | 0.96 | 0.95 |
| CN1CCN(Cc2ccc(-c3cnc4[nH]cc(-c5ccc6[nH]ccc6c5)c4c3)cc2)CC1 | 17.2 | 1.09 | 0.85 | 4.74 | 10.8 | 3.95 | 7.6 | 14.9 | 6.36 | 3.3 | 11.1 | 15.3 | 11.2 | 2.09 | 1.88 | 1.74 | 13.7 | 0.7 | 1.92 | 0.61 |
| CCn1c(=O)c(-c2cc[nH]n2)cc2c(C)nc(N)nc21 | 0.15 | 0.22 | 0.35 | 0.21 | 0.09 | 0.05 | 0.28 | 0.94 | 0.82 | 0.15 | 0.11 | 3 | -1.71 | 0.22 | 0.35 | -0.07 | 0.86 | 0.06 | 0.51 | 0.61 |
| Cc1ccc(C(=O)Nc2ccc(Oc3cc4cnn(C)c4cc3-c3cn[nH]c3)c(F)c2)c(=O)n1-c1ccc(F)cc1 | 1.6 | 0.17 | 1.07 | 0.61 | 0.79 | 1.3 | 1.13 | 0.73 | 3.19 | 1.32 | 1.06 | 12.9 | 0.64 | 0.91 | 0.24 | 1.08 | 5.02 | 1.28 | 1.37 | -0.23 |
